From PubChem
FXN GAA850 act: activators of GAA850 frataxin (FXN) promoter; HEK293 lucGAA850 FXN promoter luciferase reporter, 24 h; percent of 10 µM SAHA response; activation, % at 6 µM; AID 540364; 360,000 tested, 0.56% active;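 active means activation above the average of all compounds screened plus 3 SD, cutoff fixed separately per campaign, cut at about 7.5% in these data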;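 further: 0% = DMSO wells and 100% = 10 µM SAHA wells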
HSP90 inh: blocks HSP90-mediated luciferase refolding in reticulocyte lysate | Rabbit reticulocyte lysate, luciferase refolding luminescence, 3 h | inhibition, % at 5.6 µM | 290,000 tested, 0.91% active | AID 1789;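 active means inhibition above the screen-wide mean plus 3 SD, computed separately per campaign, cut at about 16% in these data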;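 further: 0% = DMSO wells and 100% = 60 µM geldanamycin wells; inhibitors lower the luminescence because luciferase stays unfolded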
DAX1 inh: inhibitors of human orphan nuclear receptor DAX1 (NR0B1). P51843. HEK293 Gal4-DAX1 luciferase reporter, luminescence. inhibition, % at 6.75 µM. 340,000 tested, 0.99% active;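 active means inhibition above the mean over all tested compounds plus 3 SD, cut at about 4.2% in these data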;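 further: 0% = DAX1-transfected cells with DMSO and 100% = empty-vector control cells with DMSO; inhibition shows as a rise in luminescence from relieved DAX1 repression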
AHR act: human AHR activation; activation, % at 5 µM; 320,000 tested, 2.5% active; AID 2796; AHR-responsive luciferase reporter cells, luminescence; P35869; in the data active means activation above about 47%;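 further: 0% = vehicle wells and 100% = reference agonist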
Target sequence (P35869 whole entry, looked up): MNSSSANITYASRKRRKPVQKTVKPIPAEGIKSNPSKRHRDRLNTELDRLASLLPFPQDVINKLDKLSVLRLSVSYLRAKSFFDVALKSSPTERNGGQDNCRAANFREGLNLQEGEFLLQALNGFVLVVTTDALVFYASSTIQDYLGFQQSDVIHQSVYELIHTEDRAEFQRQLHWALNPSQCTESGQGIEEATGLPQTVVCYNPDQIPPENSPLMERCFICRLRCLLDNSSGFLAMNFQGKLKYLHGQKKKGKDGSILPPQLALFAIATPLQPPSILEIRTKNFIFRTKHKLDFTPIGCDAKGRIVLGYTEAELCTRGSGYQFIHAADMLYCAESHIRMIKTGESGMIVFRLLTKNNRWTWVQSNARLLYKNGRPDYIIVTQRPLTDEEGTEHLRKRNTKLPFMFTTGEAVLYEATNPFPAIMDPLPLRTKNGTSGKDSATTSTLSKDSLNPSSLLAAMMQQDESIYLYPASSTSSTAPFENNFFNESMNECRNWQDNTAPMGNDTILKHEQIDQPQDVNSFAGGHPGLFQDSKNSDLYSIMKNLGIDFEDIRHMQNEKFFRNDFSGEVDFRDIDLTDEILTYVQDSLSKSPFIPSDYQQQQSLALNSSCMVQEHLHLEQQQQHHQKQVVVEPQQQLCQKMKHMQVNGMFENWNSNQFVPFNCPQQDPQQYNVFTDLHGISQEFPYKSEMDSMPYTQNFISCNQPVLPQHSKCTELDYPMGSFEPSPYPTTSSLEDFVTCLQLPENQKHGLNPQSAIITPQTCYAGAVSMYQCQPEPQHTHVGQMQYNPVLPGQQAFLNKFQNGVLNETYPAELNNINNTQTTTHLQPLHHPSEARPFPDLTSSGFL
HSF-1 act: increases HSF-1 driven luciferase reporter signal; AID 504408; NIH3T3-HGL HSF-1 luciferase reporter, MG132, 8 h; 100% = twice DMSO control signal; activation, % at 9 µM; 300,000 tested, 1.7% active;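 active means mean replicate activation of at least 50% with a set share of replicates each reaching 50%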;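 further: 0% = median of the neutral control wells and 100% = twice that signal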
HSF1 inh: HSF1 inhibition; NIH3T3-HGL HSE-luciferase, MG132-induced, luminescence 8 h; hits give low values; activity change, negative = inhibition, % at 7.5 µM (by protocol); 300,000 tested, 0.77% active;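 active means more than half of replicate wells show activity change below -50%, luminescence cut by over half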;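 further: luciferase reports HSF-1 transcriptional activity via heat shock element; 0% = median of DMSO wells and -100% = zero luminescence signal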
HSP90 confirm: HSP90 inhibition, confirmation assay; shares compounds with HSP90 inh; 2,300 tested, 64% active; inhibition, % at 5.9 µM; rabbit reticulocyte lysate, luciferase refolding luminescence, 3 h; AID 1846; in the data active means inhibition above about 18%;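 further: 0% = vehicle wells and 100% = reference inhibitor wells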
luciferase ctr: blocks native firefly luciferase in HSP90 counter-screen. inhibition, % at 5.9 µM. 2,300 tested, 48% active. AID 1847. purified native firefly luciferase, luminescence. shares compounds with HSP90 inh;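 active means inhibition above the mean inhibition of all tested sample wells plus 3 SD, cut at about 10% in these data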;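 further: 0% = DMSO with luciferase and 100% = wells lacking luciferase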
AHR act cf: human AHR activation, confirmation. human cells, AHR-responsive luciferase reporter, luminescence. AID 2845. 2,300 tested, 87% active. shares compounds with AHR act. activation, % at 9 µM; in the data active means activation above about 49%;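 further: HepG2 hepatoma cells carrying a DRE-driven firefly luciferase reporter; 0% = vehicle wells and 100% = reference agonist wells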
PXR act counter: PXR activation, counter-screen for AHR activators. shares compounds with AHR act. cell-based PXR reporter, luciferase luminescence. activation, % at 11.6 µM. 2,300 tested, 88% active; in the data active means activation above about 11%;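 further: human hepatoma DPX-2 cells expressing full-length human PXR; 0% = DMSO and 100% = reference agonist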
GAA30 FXN cntr: activates GAA30 frataxin promoter, counter-screen for GAA850 activators; HEK293 lucGAA30 FXN promoter luciferase, 24 h; DMSO = 0%, 5 µM ipriflavone = 100%; 1,900 tested, 66% active; AID 588350; shares compounds with FXN GAA850 act; activation, % at 6 µM;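 active means mean activation above the mean of solvent-only control wells plus 3 SD, cut at about 22% in these data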;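 further: counterscreen of GAA850 promoter hits where activity marks nonselective or luminescence artifacts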
GAA850 confirm: confirmation of GAA850 frataxin (FXN) promoter activators; shares compounds with FXN GAA850 act; HEK293 lucGAA850 FXN promoter luciferase reporter, 24 h; 100% = activation by SAHA; activation, % at 6 µM; 1,900 tested, 86% active; AID 588351;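 active means mean activation above a set limit taken from the primary screen, cut at about 8% in these data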;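 further: 0% = DMSO wells and 100% = 10 µM SAHA wells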
* marks the source's active call; other numbers are inactive results; / = no result shown. Rows were chosen to be rich in hits. Some 5.9% of all compounds tested hit in one or more screens of this group.

SMILES | FXN GAA850 act | HSP90 inh | DAX1 inh | AHR act | HSF-1 act | HSF1 inh | others
CN(C)[C@@H]1C(=O)C(C(N)=O)=C(O)[C@@]2(O)C(=O)C3=C(O)c4c(O)cccc4[C@@](C)(O)[C@H]3[C@H](O)[C@@H]12 | 2 | -1 | 0 | 3 | -8 | -1
COc1cc2c(cc1OC)-c1c(OC)c(OC)cc3c1C(C2)N(C)CC3 (configuration not stated) | 3 | 6 | -2 | 3 | 18 | 4
CN(C)[C@@H]1C(=O)C(C(N)=O)=C(O)[C@@]2(O)C(=O)C3=C(O)c4c(O)ccc(Cl)c4[C@@](C)(O)[C@H]3C[C@@H]12 | 13* | -4 | 1 | 1 | 9 | -4 | GAA30 FXN cntr=41*;GAA850 confirm=15*
C/C1=C\[C@@H](C)C/C=C/[C@H]2[C@@H]3O[C@]3(C)[C@@H](C)[C@H]3[C@H](Cc4c[nH]c5ccccc45)NC(=O)[C@]32C(=O)/C=C/C(=O)[C@@H]1O | 8.8* | 3 | -2 | -2 | 111* | 91 | GAA30 FXN cntr=-16;GAA850 confirm=46*
CC(=NNC(=S)N1CC2CCC(CC2)C1)c1nccs1 | 12* | / | -4 | / | / | / | GAA30 FXN cntr=-66;GAA850 confirm=4
CCn1c(O)c(C=Nc2ccc(N3CCOCC3)cc2)c(=O)n(CC)c1=S | -1 | 5 | -1 | 0 | -37 | -29
C[N+]12CCC(CC1)C(C#N)(N1CCOCC1)C2 (configuration not stated) | -1 | 1 | 0 | -3 | 2 | -2
Cc1[nH]c2ccc(OC(F)(F)F)cc2c1CCNCc1ccc(Cl)cc1 | 13* | -1 | 0 | / | 5 | -6 | GAA30 FXN cntr=10;GAA850 confirm=8.9*
O=C1CN=C(c2ccc(Br)cc2)c2oc3ccccc3c2N1 | 6 | 3 | -1 | 82* | -18 | -4 | AHR act cf=108*;PXR act counter=29*
COc1ccccc1CCNCc1cccc(C(F)(F)F)c1 | 0 | 4 | 0 | 1 | -5 | -4
Cc1ccc(-c2nc3ccc(Cl)cc3n2OC(=O)N(C)C)cc1 | 7.7* | 0 | 1 | 25 | -1 | -3 | GAA30 FXN cntr=109*;GAA850 confirm=41*
CCn1nc(/C=C/c2ccccc2)nc2c(=O)n(C)c(=O)nc1-2 | -15 | 85* | / | / | / | / | HSP90 confirm=96*;luciferase ctr=88*
CCC(C)N1C(=O)NC(=O)C2(Cc3c(ccc4ccccc34)N(C)C2)C1=O (configuration not stated) | -2 | 7 | -2 | 46 | 42 | 23
CC12CCC(=O)C=C1C=CC1C2CCC2(C)C(O)CCC12 (configuration not stated) | 4 | / | -2 | / | / | /
CCCC(=O)C1C(=O)NC(=O)NC1=O | -1 | 1 | -1 | 0 | -6 | -9
O=C(NCCCN1CCOCC1)C(Cl)(Cl)Cl | 3 | -1 | 1 | 0 | -5 | -4
COc1cc2nc(CN3CC=C(c4ccccc4)CC3)[nH]c(=O)c2cc1OC | 22* | / | 6.0* | 12 | 36 | 14 | GAA30 FXN cntr=77*;GAA850 confirm=61*
CCCCCCOc1ccc(CN2CCN(CC)CC2)cc1 | 0 | 30* | 0 | 0 | / | / | HSP90 confirm=25*;luciferase ctr=8
COc1cc(C(c2c(C)[nH]n(-c3ccccc3)c2=O)c2c(C)[nH]n(-c3ccccc3)c2=O)cc(OC)c1OC | 2 | 56* | 0 | 9 | 55* | 33 | HSP90 confirm=-9;luciferase ctr=-4
CCOC(=O)c1[nH]ncc1CN1CCCC(C(=O)c2cccc(Cl)c2)C1 (configuration not stated) | 0 | 3 | 1 | 4 | 28 | 9
Cc1cc(N=Nc2ccccc2C)ccc1N | / | / | 6.0* | 80* | 17 | 17 | AHR act cf=130*;PXR act counter=12*
COc1ccc(-c2nn(CCC#N)cc2C(=O)Nc2ccccc2Br)cc1 | 1 | 1 | -2 | -2 | -5 | 2
Cc1cnc(-n2c(=S)[nH]c3ccccc3c2=O)s1 | 2 | / | -1 | 125* | / | / | AHR act cf=137*;PXR act counter=19*
Cc1cccn2c(=O)c3c(nc12)N1CCCCC1C1(C3)C(=O)N(C)C(=O)N(C)C1=O (configuration not stated) | -2 | 2 | / | 0 | -3 | -2
Cc1nc2cc([N+](=O)[O-])ccc2c(=O)n1-c1ccc(Br)cc1 | 1 | -1 | 2 | 87* | -5 | -3 | AHR act cf=34;PXR act counter=11*
SMILES | FXN GAA850 act | HSP90 inh | DAX1 inh | AHR act | HSF-1 act | HSF1 inh | others
COc1ccc(N2C(=O)NC(=O)/C(=C\c3cn(C)c4ccccc34)C2=O)cc1 | 3 | 28* | 1 | 17 | 0 | -10 | HSP90 confirm=-1;luciferase ctr=-4
Brc1ccc2[nH]cc(/C=N/N3CCCCC3)c2c1 | 1 | 0 | -1 | 83* | 5 | -1 | AHR act cf=33;PXR act counter=22*
CCN[C@@H](C)Cc1cccc(C(F)(F)F)c1 | 14* | / | 0 | 0 | / | / | GAA30 FXN cntr=12;GAA850 confirm=6
COc1ccc(C2CN(C)CC2C(=O)c2ccc(F)cc2)cc1Cl (configuration not stated) | 0 | 1 | 0 | 0 | 26 | 10
C[C@]12CCC3C(C(=O)C[C@H]4C[C@@H](O)CC[C@]34C)C1CCC2=O (some centres not stated) | 1 | / | 0 | -3 | / | /
CC(=O)N(C1=NCCCS1)c1ccc(Cl)cc1 | 3 | -2 | 1 | 0 | 7 | 2
O=C(NC1CCCCC1)Oc1cc2oc(=O)sc2cc1Cl | 6 | 18* | 2 | 4 | -6 | 2 | HSP90 confirm=2;luciferase ctr=-7
CC(=O)c1c(C)n(C2CCCCC2)c2ccc(O)cc12 | -9 | 0 | -1 | 7 | -51 | -45
COC(=O)C1=C(c2ccc(OC)c(OC)c2)C[C@@H]2CC[C@H]1N2C(=O)N1CCc2cc(OC)c(OC)cc2C1 | -2 | / | 0 | -1 | / | /
Cc1cccc(CN2CCCC(C(=O)c3ccc4c(c3)OCO4)C2)n1 (configuration not stated) | 2 | -3 | -1 | 8 | 6 | 7
Cc1nc2ccc(Cl)cc2c(=O)n1-c1ccc([N+](=O)[O-])cc1 | 0 | 6 | 2 | 140* | -4 | -4 | AHR act cf=4;PXR act counter=11*
CN1CCN(c2ccc([N+](=O)[O-])c(SCCO)c2)CC1 | 0 | 10 | 1 | 7 | -13 | -5
